# Experimental data as given in PubChem BioAssay (EPA / NIEHS).
# Records with an inconclusive call do not appear. Activity calls are given as the source filed them. Rule for the calls: active = hit-call score of the fitted dose curve at least 0.9, where 1 is the maximum; inconclusive = response in the unintended direction; inactive = score below 0.9.
# Read-out: HMG-CoA synthase (HMGCS2), HMGCS2 (gene 3158)
# Assay: CLD_HMGCS2_6hr: CellzDirect (CLD) Gene Expression Assay for HMG-CoA synthase (HMGCS2) at 6 hours (AID 2283682);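 note: actives raise HMGCS2 transcript above the 0.2% DMSO vehicle baseline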
# Procedure: CLD_6hr is a cell-based, multiplexed-readout assay that uses hepatocyte, a human liver primary cell, with measurements taken at 6 hours after chemical dosing in a 96-well plate.CLD_HMGCS2_6hr is one of 16 assay component(s) measured or calculated from the CLD_6hr assay. It is designed to make measurements of mRNA induction, a form of inducible reporter, as detected with chemiluminescence signals by Quantitative Nuclease Protection Assay (qNPA) technology.Data from the assay component CLD_HMGCS2_6hr was analyzed at the endpoint, CLD_HMGCS2_6hr, in the positive analysis fitting direction relative to DMSO as the negative control and baseline of activity. Using a type of inducible reporter, gain-of-signal activity can be used to understand changes in the reporter gene as they relate to the gene HMGCS2. Furthermore, this assay endpoint can be referred to as a primary readout. To generalize the intended target to other relatable targets, this assay endpoint is annotated to the lyase intended target family, where subfamily is HMG-CoA synthase.
# Human hepatocyte cultures were treated daily for two consecutive days with fresh dosing solutions containing appropriate concentrations of the 320 ToxCast chemicals (chemical identities were blinded to CellzDirect and other ToxCast collaborators), vehicle control (0.2% DMSO), and positive control inducers as summarized in Table 1. Due to the large number of treatment groups and chemicals examined, the ToxCast chemicals were divided into two groups (spanning two independent cultures of hepatocytes from separate donor preparations (Hu778: ToxCast plates 1 and 2; Hu776: ToxCast plates 3 and 4). Each preparation of human hepatocyte cultures was treated with respective vehicle control, medium only control, set of six positive controls/reference chemicals for the five hepatic receptor pathways, and a subset of eight of the ToxCast chemicals (indoxacarb, pyrithiobac-sodium, norflurazon, cyhalofop-butyl, methomyl, thiram, acetochlor, and propiconazole). These replicate data, coupled with internal replicates designed within the blinded ToxCast chemical library, provided additional data to evaluate interindividual differences between hepatocyte preparations and their potential impact on chemical profiles.Cell morphology and integrity were evaluated using phase-contrast microscopy as an indicator of hepatocyte cell health (Tyson & Green, 1987). Cultures for each treatment group (i.e., media, vehicle [0.2% DMSO], positive control inducers [multiple concentrations], and the ToxCast chemicals [multiple concentrations]) were observed and cell morphology was assessed relative to vehicle control cultures at each harvest time point (0, 6, 24, or 48 h). […] Images were evaluated at the conclusion of the study to assess changes in cell integrity and account for the effects of chemical exposure on uncharacteristic changes in concentration-dependent gene expression profiles. The results from these determinations of apparent cytotoxicity were annotated (yes/no) alongside the corresponding qNPA data for reference.At the conclusion of each treatment period, hepatocyte cultures (96-well) were washed with 1 volume of HBSS, lysed by addition of 25 ul ArrayPlate lysis buffer (HTG, Tucson, AZ), and 70 ul/well of Denaturation Oil, denatured by incubation at 95C for 10 min, and frozen at approximately -70C until analysis by nuclease protection assay (qNPA) (Roberts et al., 2007). For qNPA analysis, cell lysates were thawed at 50C for approximately 30 min, qNPA probes were added, and samples were incubated at 95C for 10 min to begin the detection process by denaturing the target RNA, dissociating the duplexes and secondary structure hybridization. At the conclusion of the hybridization period, S1 nuclease reagent was added to each sample to digest all nonprotected nucleotides at 50C for 60-90 min. […]
Structure (SMILES),outcome,AC50
CSC(=O)c1cccc2nnsc12,inactive,–
CC(C)(C)[C@@H](O)[C@@H](Cc1ccc(Cl)cc1)n1cncn1,–,1.9 µM (active)
C#CCOC(=O)[C@@H](C)Oc1ccc(Oc2ncc(Cl)cc2F)cc1,inactive,–
COC(=O)c1c(Cl)nn(C)c1S(=O)(=O)NC(=O)Nc1nc(OC)cc(OC)n1,inactive,–
CC(C)(c1ccc(O)cc1)c1ccc(O)cc1,inactive,–
COC(=O)c1ccc(I)cc1S(=O)(=O)NC(=O)Nc1nc(C)nc(OC)n1,inactive,–
CCC(C)OC(=O)N1CCCCC1CCO (stereo not given),inactive,–
S=C([S-])NCCNC(=S)[S-].[Mn+2],inactive,–
COC(=O)c1ccccc1C(=O)O,inactive,–
O=C(O)C1(C(=O)Nc2ccc(Cl)cc2Cl)CC1,inactive,–
CCOC(=O)C(C)Oc1ccc(Oc2nc3ccc(Cl)cc3o2)cc1 (stereo not given),inactive,–
N#CSCSc1nc2ccccc2s1,–,7.13 µM (active)
CN(C)C(=O)Nc1ccc(Cl)c(Cl)c1,inactive,–
CCOC(=O)COc1cc(-n2ncc(C(F)(F)F)c(C)c2=O)c(F)cc1Cl,inactive,–
CCCCC(CC)COC(=O)c1ccccc1C(=O)O (stereo not given),inactive,–
CC1(C)C(C=C(Cl)Cl)C1C(=O)OCc1cccc(Oc2ccccc2)c1 (stereo not given),inactive,–
CCCOC(=O)c1ccc(C(=O)OCCC)nc1,inactive,–
Oc1ccc(C(c2ccc(O)cc2)C(Cl)(Cl)Cl)cc1,inactive,–
CCCCOC(=O)C(C)Oc1ccc(Oc2ccc(C(F)(F)F)cn2)cc1 (stereo not given),inactive,–
COc1c(Cl)ccc(Cl)c1C(=O)O,inactive,–
C=CCOC(Cn1ccnc1)c1ccc(Cl)cc1Cl (stereo not given),inactive,–
CCC(O)=C1C(=O)CC(C(=O)O)CC1=O (stereo not given),inactive,–
CCCCOC(=O)[C@@H](C)Oc1ccc(Oc2ccc(C(F)(F)F)cn2)cc1,inactive,–
c1ccc(Nc2ccccc2)cc1,inactive,–
CCN(CC)C(=O)c1cccc(C)c1,inactive,–
